From the supplement of paper PMC7530171
± gives the standard deviation.

The compounds below were run on THP-1 (assay: THP-1 cell loss relative to DMSO control; higher = more host cell loss (toxicity); extreme values may be limits of the assay). Details: 10 µM; 4 days; infection: M. tuberculosis H37Rv.
Method: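 OICR kinase inhibitor library screened in duplicate at 10 uM against M. tuberculosis-infected THP-1 macrophages, 4 days at 37 C. THP-1 cell loss (cytotoxicity or loss of adherence) was quantified from Hoechst-stained nuclei counts by high-content imaging and normalised to the 1% DMSO control; 100 = complete loss of host cells.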
For `CN1CCC(CNc2ccc3ncc(-c4cccc(OC(F)(F)F)c4)n3n2)CC1`, the THP-1 cell loss was 55.8 ± 30%. With `O=C(O)c1cc(N(Cc2ccccc2O)Cc2cc(O)ccc2O)ccc1O` [Lavendustin A] the THP-1 cell loss was 4.39 ± 6.2%. With `O=C1Cc2c([nH]c3ccc([N+](=O)[O-])cc23)-c2ccccc2N1` [Alsterpaullone] the THP-1 cell loss was 100%. For `CC(C)[C@H](CO)Nc1nc(Nc2cccc(Cl)c2)c2ncn(C(C)C)c2n1` [Purvalanol A], the THP-1 cell loss was 100%. `Cc1cc(C(=O)Nc2cc(Nc3ccc4c(/C=C/c5ccccn5)n[nH]c4c3)ccc2F)n(C)n1` showed a THP-1 cell loss of 54.6 ± 11%. For `Cn1cc(/C=C2\C(=O)Nc3cccnc32)c2ccccc21`, the THP-1 cell loss was 41.8 ± 0.73%. For `COc1cc2c(Nc3ccc(NC(=O)c4ccccc4)cc3)ncnc2cc1OCCCN1CCOCC1`, the THP-1 cell loss was 27.2 ± 1.4%. `NC(=O)c1ccc2nc(-c3ccc(Oc4ccc(Cl)cc4)cc3)[nH]c2c1` [Chk2 Inhibitor II] was tested, and the THP-1 cell loss was 48.8 ± 4.4%. Compound `C[C@]1(O)C[C@@H](c2nc(-c3ccc4ccc(-c5ccccc5)nc4c3)c3c(N)nccn32)C1` has a THP-1 cell loss of 38.5 ± 4%. Work on `Nc1nc(OCC2CCCCC2)c2[nH]cnc2n1` yielded a THP-1 cell loss of 3.9 ± 5.5%. Compound `Cc1ccc2c(=O)c3ccccc3n(CCCN)c2c1C` has a THP-1 cell loss of 100%. `CN1CC[C@H](c2c(O)cc(O)c3c(=O)cc(-c4ccccc4Cl)oc23)[C@H](O)C1` [Alvocidib] gave a THP-1 cell loss of 100%. `CCCCCCCCCCCCCCCCn1cc[n+](Cc2ccccc2)c1C` was tested, and the THP-1 cell loss was 100%. Work on `Cn1cnc2c(NCc3ccccc3)nc(NCCO)nc21` [Olomoucine] yielded a THP-1 cell loss of 3.14 ± 4.4%. `Cc1ccc(NC2=CC(=O)c3sc(C)nc3C2=O)cc1` [Ryuvidine] was tested, and the THP-1 cell loss was 100%. Work on `O=C(NOCC1CC1)c1ccc(F)c(F)c1Nc1ccc(I)cc1Cl` yielded a THP-1 cell loss of 100%. `N#C/C(=C\c1ccc(O)c(O)c1)C(=O)NCc1ccccc1` showed a THP-1 cell loss of 0.71 ± 1%. Work on `CN1C(=O)C(Cc2c[nH]c3ccccc23)NC1=S` (stereo unspecified) [Necrostatin-1] yielded a THP-1 cell loss of 2.6 ± 3.7%. Compound `CC(=O)Nc1ccc([C@H](C)C(=O)Nc2ncc(C(C)C)s2)cc1` has a THP-1 cell loss of 100%. `C[S+]([O-])c1ccc(-c2nc(-c3ccc(F)cc3)c(-c3ccncc3)[nH]2)cc1` (stereo unspecified) showed a THP-1 cell loss of 22.7 ± 8.7%. For `N#Cc1c(NC(=O)c2cccc3ccccc23)sc2c1CCCC2`, the THP-1 cell loss was 60.6 ± 15%. With `C=CC[C@@H]1/C=C(\C)C[C@H](C)C[C@H](OC)[C@H]2O[C@@](O)(C(=O)C(=O)N3CCCC[C@H]3C(=O)O[C@H](/C(C)=C/[C@@H]3CC[C@@H](O)[C@H](OC)C3)[C@H](C)[C@@H](O)CC1=O)[C@H](C)C[C@@H]2OC` the THP-1 cell loss was 0%. Compound `Nc1ccc(C(=O)Nc2cccc(-c3nc(N4CCOCC4)c4oc5ncccc5c4n3)c2)cn1` has a THP-1 cell loss of 43 ± 2.2%. `O=C1NC(=O)/C(=C/c2ccc(-c3ccc(F)cc3O)o2)S1` showed a THP-1 cell loss of 39.7 ± 23%. For `Cn1cc(-c2cnc3ccc4ccc(CS(=O)(=O)NCc5ccccn5)cc4c(=O)c3c2)cn1`, the THP-1 cell loss was 52.3 ± 67%. Compound `C=CC(=O)Nc1cc2c(Nc3ccc(F)c(Cl)c3)ncnc2cc1C#CC(C)(C)N1CCN(C)CC1` has a THP-1 cell loss of 100%. For `COC(=O)c1ccc2c(c1)NC(=O)/C2=C(\Nc1ccc(N(C)C(=O)CN2CCN(C)CC2)cc1)c1ccccc1`, the THP-1 cell loss was 10.48 ± 0.013%. In the case of `CCN1/C(=C/C(C)=O)Sc2ccc(OC)cc21`, the THP-1 cell loss is reported as 12.5 ± 2.4%. `Cc1cc(C(=O)NOCCO)c(Nc2ccc(I)cc2F)n(C)c1=O` was tested, and the THP-1 cell loss was 100%. With `COc1cc(Nc2ncc(F)c(Nc3ccc4c(n3)NC(=O)C(C)(C)O4)n2)cc(OC)c1OC` the THP-1 cell loss was 63.4 ± 52%. `Nc1cccc(-c2cc3c(Oc4cccc(O)c4)ncnc3[nH]2)c1` showed a THP-1 cell loss of 25.7 ± 7.3%. With `C=CC(=O)Nc1cc2c(Nc3ccc(F)c(Cl)c3)ncnc2cc1OCCCN1CCOCC1` the THP-1 cell loss was 100%. `Nc1ncnc2c1c(I)cn2[C@@H]1O[C@H](CO)[C@@H](O)[C@H]1O` [5-Iodotubercidin] gave a THP-1 cell loss of 100%. Compound `O=C(Nc1cccc(Nc2ncc(Br)c(NCCc3cnc[nH]3)n2)c1)N1CCCC1` has a THP-1 cell loss of 36 ± 15%. Work on `COc1cc2c(Oc3ccc(NC(=O)C4(C(=O)Nc5ccc(F)cc5)CC4)cc3F)ccnc2cc1OCCCN1CCOCC1` yielded a THP-1 cell loss of 100%. `O=C(c1ccc(Nc2nccc(-c3cc4ccccc4s3)n2)cc1)N1CCC(N2CCCC2)CC1` gave a THP-1 cell loss of 100%.
